Results as given in PubChem BioAssay AID488809 (Broad Institute, 2010).
Entries with a potency or affinity are not part of this list. Records with an inconclusive call do not appear. Active and inactive are the calls of the source. The rule behind the calls is not given here.

Experiment: cytotoxicity in NIH-3T3 fibroblasts, dose response, cytotoxicity control for antifungal drug resistance project, cell-based, Alamar Blue, fluconazole, dry powder (AID 488809)
Conditions: NIH-3T3 fibroblasts + fluconazole, Alamar Blue viability, 48 h; series mostly up to 26 µM

Question: Which outcome does the source give for `Cc1ccc(C(=O)N2CCN(c3ccnc4cc(Cl)ccc34)CC2)cc1` here?
Answer: inactive

Question: For `COC(=O)Cn1nc(-c2ccccc2)c2cc(Cl)ccc21`, which outcome is on record?
Answer: inactive

Question: Which outcome does the source give for `O=C(c1ccccc1)N1CCN(c2ccnc3cc(Cl)ccc23)CC1` here?
Answer: inactive

Question: For `COC(=O)Cn1nc(C)c2ccccc21`, which outcome is on record?
Answer: inactive

Question: Which outcome does the source give for `O=C(Cn1c2ccccc2c2nc3n(c(=O)c21)CCS3)NCCc1ccc(Cl)cc1` here?
Answer: inactive
